This note sets out measurements from PubChem BioAssay (EPA / NIEHS).

Common to all, as to conditions: mRNA level, 48 h; actives raise or lower the signal
Read-out in assay [1]: Ezrin (EZR), EZR (gene 7430)
The experiment in a line: LTEA_HepaRG_EZR: Life Technologies and Expression Analysis (LTEA) Assay for Ezrin (EZR) using HepaRG (AID 2283491). The procedure, abridged: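 EZR transcript levels came from Fluidigm qRT-PCR and were normalized to three housekeeping genes after 48 h chemical exposure of HepaRG cells. Dosing used an 8-point half-log series with a 100 uM top concentration in 0.5% DMSO, tested in duplicate; both directions were fitted versus vehicle.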

Read-out in another assay: CYP3A5 (gene 1577)
The experiment in a line: LTEA_HepaRG_CYP3A5: Life Technologies and Expression Analysis (LTEA) Assay for CYP3A5 using HepaRG (AID 2283493). The procedure, abridged: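 Differentiated HepaRG cells in serum-free induction medium were dosed 48 h with test chemicals (8-point half-log series, top 100 uM, 0.5% DMSO, duplicate). CYP3A5 mRNA measured by qRT-PCR, normalized to ACTB, GAPDH, POLR2A; bidirectional fit versus DMSO.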

Read-out in assay [2]: Fatty Acid-Binding Protein 1 (FABP1), FABP1 (gene 2168)
The experiment in a line: LTEA_HepaRG_FABP1: Life Technologies and Expression Analysis (LTEA) Assay for Fatty Acid-Binding Protein 1 (FABP1) using HepaRG (AID 2283494). The procedure, abridged:
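Differentiated human HepaRG cells were exposed in duplicate for 48 h in serum-free induction medium to 8-point half-log concentration series topping at 100 uM in 0.5% DMSO. FABP1 mRNA measured by TaqMan qRT-PCR, normalized to ACTB/GAPDH/POLR2A; bidirectional fit versus DMSO.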

Read-out in assay [3]: Cytochrome P450 4A22 (Homo sapiens) (UniProt Q5TCH4)
The experiment in a line: LTEA_HepaRG_CYP4A22: Life Technologies and Expression Analysis (LTEA) Assay for Cytochrome P450 4A22 (CYP4A22) using HepaRG (AID 2283495). The procedure, abridged: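 Gene expression measured by qRT-PCR against three housekeeping genes (ACTB, GAPDH, POLR2A), with gain or loss fitted relative to 0.5% DMSO vehicle. HepaRG cultures received 48 h chemical treatment, top concentration 100 uM, half-log steps, duplicate wells.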

Read-out in assay [4]: Cytochrome P450 7A1 (Homo sapiens) (UniProt P22680)
The experiment in a line: LTEA_HepaRG_CYP7A1: Life Technologies and Expression Analysis (LTEA) Assay for Cytochrome P450 7A1 (CYP7A1) using HepaRG (AID 2283496). The method, boiled down:
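Gene expression endpoint in human HepaRG liver cells treated for 48 h with test chemicals (up to 100 uM, 0.5% DMSO). Values come from bidirectional concentration-response fitting versus DMSO.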

Read-out in assay [5]: Glutathione S-Transferase (GSTA2), GSTA2 (gene 2939)
The experiment in a line: LTEA_HepaRG_GSTA2: Life Technologies and Expression Analysis (LTEA) Assay for Glutathione S-Transferase (GSTA2) using HepaRG (AID 2283497). The method, boiled down: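 Human HepaRG cells, plated 48 h, then exposed in serum-free induction medium for 48 h to eight half-log concentrations up to 100 uM in 0.5% DMSO, duplicate. GSTA2 mRNA by qRT-PCR, normalized to ACTB/GAPDH/POLR2A; bidirectional fit versus DMSO.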

Read-out in assay [6]: Glutamate-cysteine ligase catalytic (GCLC), GCLC (gene 2729)
The experiment in a line: LTEA_HepaRG_GCLC: Life Technologies and Expression Analysis (LTEA) Assay for Glutamate-cysteine ligase catalytic (GCLC) using HepaRG (AID 2283498). The procedure, abridged:
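Differentiated human HepaRG cells, plated 48 h then switched to serum-free induction medium, were exposed in duplicate for 48 h to 8 half-log concentrations topping at 100 uM in 0.5% DMSO. GCLC mRNA was quantified by qRT-PCR against ACTB, GAPDH and POLR2A.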

Read-out in assay [7]: Glutamate-cysteine ligase regulatory (GCLM), GCLM (gene 2730)
The experiment in a line: LTEA_HepaRG_GCLM: Life Technologies and Expression Analysis (LTEA) Assay for Glutamate-cysteine ligase regulatory (GCLM) using HepaRG (AID 2283500). The method, boiled down: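 Differentiated human HepaRG cells exposed 48 h in serum-free induction medium to 8-point half-log concentrations (top 100 uM, 0.5% DMSO), in duplicate. GCLM mRNA quantified by qRT-PCR, normalized to ACTB, GAPDH, POLR2A; bidirectional fitting versus DMSO.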

Read-out in assay [8]: Glutathione S-transferase M3 (GSTM3), GSTM3 (gene 2947)
The experiment in a line: LTEA_HepaRG_GSTM3: Life Technologies and Expression Analysis (LTEA) Assay for Glutathione S-transferase M3 (GSTM3) using HepaRG (AID 2283501). The method, boiled down: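 GSTM3 transcript levels came from Fluidigm TaqMan qRT-PCR normalized to three housekeeping genes, fitted in both directions against DMSO. HepaRG cultures received chemicals for 48 h in serum-free induction medium (0.5% DMSO), 8 half-log concentrations up to 100 uM, duplicate.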

Read-out in assay [9]: Hypoxia-inducible factor 1-alpha (Homo sapiens) (UniProt Q16665)
The experiment in a line: LTEA_HepaRG_HIF1A: Life Technologies and Expression Analysis (LTEA) Assay for Hypoxia-inducible factor 1 (HIF1A) Trancription factor using HepaRG (AID 2283503). The procedure, abridged:
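HepaRG, 48 h exposure, 8-pt half-log series from 100 uM, 0.5% DMSO vehicle, duplicates. Readout: HIF1A transcript by qRT-PCR (Fluidigm array), housekeeping-normalised. Bidirectional curve fit vs DMSO baseline.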

Read-out in assay [10]: 3-Hydroxy-3-Methylglutaryl-CoA Synthase 2 (HMGCS2), HMGCS2 (gene 3158)
The experiment in a line: LTEA_HepaRG_HMGCS2: Life Technologies and Expression Analysis (LTEA) Assay for 3-Hydroxy-3-Methylglutaryl-CoA Synthase 2 (HMGCS2) using HepaRG (AID 2283504). The procedure, abridged: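 Readout is HMGCS2 transcript by qRT-PCR, housekeeping-normalised (ACTB/GAPDH/POLR2A) and fitted bidirectionally against 0.5% DMSO. Differentiated HepaRG cells received chemicals 48 h, duplicate wells, eight half-log concentrations topping at 100 uM.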

Read-out in assay [11]: Insulin Like Growth Factor 1 (IGF1), IGF1 (gene 3479)
The experiment in a line: LTEA_HepaRG_IGF1: Life Technologies and Expression Analysis (LTEA) Assay for Insulin Like Growth Factor 1 (IGF1) using HepaRG (AID 2283506). The method, boiled down:
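Differentiated human HepaRG cells were dosed for 48 h in serum-free induction medium with 0.5% DMSO, eight half-log concentrations up to 100 uM, in duplicate. IGF1 mRNA was quantified by qRT-PCR normalized to ACTB, GAPDH, POLR2A; bidirectional fitting versus DMSO.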

Read-out in assay [12]: Insulin-like growth factor-binding protein 1 (IGFBP1), IGFBP1 (gene 3484)
The experiment in a line: LTEA_HepaRG_IGFBP1: Life Technologies and Expression Analysis (LTEA) Assay for Insulin-like growth factor-binding protein 1 (IGFBP1) using HepaRG (AID 2283508). The procedure, abridged:
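Read-out is qRT-PCR transcript level normalized to three housekeeping genes, fitted in both directions against 0.5% DMSO. Differentiated HepaRG cells received eight half-log concentrations (top 100 uM) in duplicate for 48 h in serum-free induction medium.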

Read-out in assay [13]: Early growth response protein 1 (EGR1) transcription factor, EGR1 (gene 1958)
The experiment in a line: LTEA_HepaRG_EGR1: Life Technologies and Expression Analysis (LTEA) Assay for Early growth response protein 1 (EGR1) transcription factor using HepaRG (AID 2283490). The procedure, abridged: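 Differentiated human HepaRG cells in serum-free induction medium were exposed in duplicate for 48 h to eight concentrations (top 100 uM, half-log steps) in 0.5% DMSO. EGR1 mRNA was quantified by qRT-PCR, normalized to ACTB, GAPDH and POLR2A, and fitted bidirectionally versus DMSO.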

Read-out in assay [14]: Cytochrome P450 3A7 (Homo sapiens) (UniProt P24462)
The experiment in a line: LTEA_HepaRG_CYP3A7: Life Technologies and Expression Analysis (LTEA) Assay for CYP3A7 using HepaRG (AID 2283492). The procedure, abridged:
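CYP3A7 transcript measured by qRT-PCR (ACTB, GAPDH, POLR2A normalization) after 48 h chemical exposure of HepaRG cells in duplicate. Eight half-log concentrations, maximum 100 uM, 0.5% DMSO vehicle; bidirectional curve fitting against DMSO baseline.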

Read-out in assay [15]: Heat shock 70 kDa protein 1 (HSPA1A), gene 3303
The experiment in a line: LTEA_HepaRG_HSPA1A: Life Technologies and Expression Analysis (LTEA) Assay for Heat shock 70 kDa protein 1 (HSPA1A) using HepaRG (AID 2283502). The method, boiled down: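 Differentiated human HepaRG cells in serum-free induction medium were exposed in duplicate for 48 h to eight concentrations (top 100 uM, half-log steps, 0.5% DMSO). HSPA1A mRNA was quantified by qRT-PCR, normalized to ACTB, GAPDH and POLR2A, and fitted bidirectionally against DMSO.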

Read-out in the next assay: HGF (gene 3082)
The experiment in a line: LTEA_HepaRG_HGF: Life Technologies and Expression Analysis (LTEA) Assay for Hepatocyte Growth Facto (HGF) using HepaRG (AID 2283505). The method, boiled down: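 HGF transcript was quantified by TaqMan qRT-PCR against three housekeeping genes after 48 h treatment of HepaRG cells. Exposure ran in duplicate over eight half-log steps topping at 100 uM in 0.5% DMSO vehicle.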

Read-out in assay [16]: Intercellular Adhesion Molecule 1 (ICAM1), ICAM1 (gene 3383)
The experiment in a line: LTEA_HepaRG_ICAM1: Life Technologies and Expression Analysis (LTEA) Assay for Intercellular Adhesion Molecule 1 (ICAM1) using HepaRG (AID 2283507). The method, boiled down: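 ICAM1 transcript levels measured by qRT-PCR, normalized to three housekeeping genes (ACTB, GAPDH, POLR2A), after 48 h chemical exposure of HepaRG cells. Duplicate eight-point half-log series from 100 uM in 0.5% DMSO; gain or loss fitted against vehicle.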

Read-out in assay [17]: growth arrest and DNA damage 45 (GADD45G), GADD45G (gene 10912)
The experiment in a line: LTEA_HepaRG_GADD45G: Life Technologies and Expression Analysis (LTEA) Assay for growth arrest and DNA damage 45 (GADD45G) using HepaRG (AID 2283499). The procedure, abridged: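 GADD45G transcript level by qRT-PCR (housekeeping-normalized: ACTB, GAPDH, POLR2A) after 48 h chemical treatment of a single HepaRG lot in serum-free induction medium; eight-point half-log series up to 100 uM in 0.5% DMSO, duplicates, up- or down-regulation scored.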

The source made the active and inactive calls. The calls were made as follows: active = hit-call score of the fitted dose curve at least 0.9, where 1 is the maximum; inactive = score below 0.9.

Chain of Cytochrome P450 3A7 (Homo sapiens) (P24462 whole entry, looked up): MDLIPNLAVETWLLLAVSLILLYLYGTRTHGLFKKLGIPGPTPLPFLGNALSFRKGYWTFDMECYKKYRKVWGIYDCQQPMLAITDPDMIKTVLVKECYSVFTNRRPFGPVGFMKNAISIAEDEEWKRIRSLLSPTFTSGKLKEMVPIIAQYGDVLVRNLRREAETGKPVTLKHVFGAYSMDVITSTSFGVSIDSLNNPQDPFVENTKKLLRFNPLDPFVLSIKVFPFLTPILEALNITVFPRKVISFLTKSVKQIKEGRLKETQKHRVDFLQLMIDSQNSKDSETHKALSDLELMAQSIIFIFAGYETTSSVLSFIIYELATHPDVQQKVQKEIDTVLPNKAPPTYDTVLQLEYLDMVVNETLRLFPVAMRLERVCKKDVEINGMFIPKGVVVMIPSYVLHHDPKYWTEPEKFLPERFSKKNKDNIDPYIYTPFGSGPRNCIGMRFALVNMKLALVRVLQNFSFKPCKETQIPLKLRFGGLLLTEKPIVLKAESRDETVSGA
Chain of Hypoxia-inducible factor 1-alpha (Homo sapiens) (Q16665 whole entry, looked up): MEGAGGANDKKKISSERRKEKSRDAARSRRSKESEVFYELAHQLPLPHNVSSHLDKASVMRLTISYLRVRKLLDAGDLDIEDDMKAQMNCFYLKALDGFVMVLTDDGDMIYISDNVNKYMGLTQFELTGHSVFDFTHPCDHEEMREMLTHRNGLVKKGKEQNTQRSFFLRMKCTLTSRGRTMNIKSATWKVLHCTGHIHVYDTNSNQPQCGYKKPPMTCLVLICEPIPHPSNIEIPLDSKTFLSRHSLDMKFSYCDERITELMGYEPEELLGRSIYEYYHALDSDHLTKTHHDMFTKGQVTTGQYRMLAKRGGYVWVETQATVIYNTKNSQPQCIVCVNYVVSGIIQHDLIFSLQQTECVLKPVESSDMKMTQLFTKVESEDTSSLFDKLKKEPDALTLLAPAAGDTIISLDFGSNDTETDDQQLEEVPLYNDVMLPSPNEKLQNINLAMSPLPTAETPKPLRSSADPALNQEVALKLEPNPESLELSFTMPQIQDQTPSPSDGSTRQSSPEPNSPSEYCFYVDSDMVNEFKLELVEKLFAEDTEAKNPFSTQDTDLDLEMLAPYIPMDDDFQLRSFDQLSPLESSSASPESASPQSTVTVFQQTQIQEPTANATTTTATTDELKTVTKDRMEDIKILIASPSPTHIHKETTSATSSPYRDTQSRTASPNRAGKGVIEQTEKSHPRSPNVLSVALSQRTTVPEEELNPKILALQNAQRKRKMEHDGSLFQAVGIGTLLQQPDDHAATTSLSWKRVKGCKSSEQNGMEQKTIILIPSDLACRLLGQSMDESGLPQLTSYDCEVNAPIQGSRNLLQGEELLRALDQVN

Usually AC50 stands for the midpoint of the concentration-response curve, whichever way the signal moves. For `CCCCC(CC)COC(=O)CC(C(=O)OCC(CC)CCCC)S(=O)(=O)O` (configuration not stated), the compound was called inactive in [1], in [3], in assay [8], in [9] and in assay [11]. For the same compound, the concentration at half-maximal activity (AC50) in the assay with CYP3A5 (gene 1577) is 82.9 µM (active); in assay [2] it was 91.6 µM (active); in assay [4] it was 92 µM (active); in [5] it was 82.2 µM (active); in [6], 94.6 µM (active); in [7] it was 79.7 µM (active). In addition, the results for the AC50 in [10] and in assay [12] were 79.6 µM (active) and 90.7 µM (active), respectively.
For the compound `C=CCc1ccc(O)c(OC)c1`, the result (in assay [13]; in [1]; in [14]; with CYP3A5 (gene 1577); in assay [2]; in assay [3]) was inactive. Besides, the call in assay [4], in [5], in assay [6], in assay [7], in assay [8] and in assay [15] was inactive. For the same compound, the outcome (in assay [9]; in assay [10]; with HGF (gene 3082); in assay [11]; in assay [16]; in assay [12]) was inactive.
On to `CCOC(=O)CCC(=O)OCC`, for which the result (in [1]; in assay [14]; with CYP3A5 (gene 1577); in [2]; in [3]; in assay [4]) was inactive. Further, the compound was called inactive in [5], in assay [6], in [7], in [9], in assay [10] and in assay [11]. In assay [12], the compound was classed as inactive. For the same compound, in [8], the AC50 was 83.4 µM (active).
As to `CCCc1cc(=O)[nH]c(=S)[nH]1`, the call (in assay [13]; in [1]; in [14]; in the assay with CYP3A5 (gene 1577); in [2]; in [3]) was inactive. For the same compound, the outcome in assay [4], in assay [5], in assay [6], in assay [17], in assay [7] and in assay [8] was inactive. Besides, the outcome (in assay [10]; with HGF (gene 3082); in assay [11]; in assay [16]; in [12]) was inactive.
